Screens deposited in PubChem by National Center for Advancing Translational Sciences (NCATS).
PINK1 modulator: modulators of PINK1 expression. PINK1 immunofluorescence, high-content cytometry, 24 h. Potency, µM (series often up to 76.6 µM), for inactives: at the highest dose activation (PINK1 increase), usual class: activators. hit rate 0.2% among 410,000. AID 624263; active means well fitted activation curve with a large enough effect; inconclusive means small, poorly fitted or top-dose-only effect; cell line not stated here; further: % of control where 0% means no effect; nearly all actives have a fitted effect of over 65% in size
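Stable cell line treated 24 h with compounds at 5 concentrations (CCCP controls), then fixed and immunostained for PINK1 plus nuclear and cell stains; PINK1 immunofluorescence quantified by laser-scanning microplate cytometry.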
VP16 counter: Gal4-VP16 reporter inhibition counter-screen | Drosophila S2 Gal4-VP16 UAS-luciferase, luminescence, 20 h | Potency, µM (highest dose often 53.6 µM), for inactives: at the top dose activity, negative = inhibition, actives largely listed as inhibitors | hit rate 3.5% among 310,000 | AID 2546;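 further: Gal4-VP16 expression switched on by copper sulfate through the metallothionein promoter; on the % scale 0 is the no-effect control and ±100 the full control effect; nearly all actives have a fitted effect of over 50% in size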
ClpP mod: qHTS Assay for Activators of ClpP; hit rate 1.9% among 340,000; ATP-dependent Clp protease proteolytic subunit (Bacillus subtilis (strain 168)), P80244; purified B. subtilis ClpP, FRET peptide cleavage, 20 min; Potency, µM (titrated, usually from 57.5 µM), for the others: at the top dose activity change, negative = active; active means well fitted falling curve with a large enough effect; inconclusive means small, poorly fitted or top-dose-only effect; inactive means no such curve, though single readings can be large or run the other way; further: the source files actives as falling curves though it sought activators and does not explain the sign; nearly all actives have a fitted effect of over 65% in size
Target sequence (P80244 whole entry, looked up): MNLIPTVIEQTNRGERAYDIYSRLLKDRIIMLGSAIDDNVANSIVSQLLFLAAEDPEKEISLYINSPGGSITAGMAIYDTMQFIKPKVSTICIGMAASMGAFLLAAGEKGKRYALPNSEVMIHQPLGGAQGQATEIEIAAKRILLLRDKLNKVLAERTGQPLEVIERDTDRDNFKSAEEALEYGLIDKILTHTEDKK
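Purified B. subtilis ClpP, 10 microg/mL final in Tris/HCl pH8 with KCl, BSA, glycerol and Tween-20, cleaved an Abz/nitrotyrosine-quenched decapeptide. Fluorescence (ex 320, em 430) was read at 0 and 20 min at room temperature. Delta was normalized to 5.8 microM ADEP and DMSO/no-enzyme controls.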
Epigenetic reg: epigenetic control regulation, reporter derepression. murine LDR cells, GFP reporter derepression, 30 h. Potency, µM (titrated, usually from 53.9 µM), for inactives: at the highest dose GFP activation, hits mostly activators. hit rate 0.2% among 280,000. AID 1865; further: % of control where 0% means no effect; nearly all actives have a fitted effect of over 60% in size
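Derepression of a silenced CMV-GFP reporter in murine LDR cells is scored by enumerating GFP-positive cells with a laser-scanning microplate cytometer after 30 hours of treatment at 37 C.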
RORg inh: inhibitors of mouse ROR gamma transcriptional activity; P51450; hit rate 5.4% among 310,000; Potency, µM (doses to about 53.6 µM), inactives show top-dose activity change, negative = inhibition, usual class: inhibitors; Drosophila S2 Gal4-RORgamma UAS-luciferase reporter, 20 h; further: on the % scale 0 is the no-effect control and ±100 the full control effect; nearly all actives have a fitted effect of over 60% in size
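Luciferase reporter read in Schneider cells carrying Gal4-RORγ (mouse) and UAS-Photinus luciferase; cells given compound 1 h before 700 uM copper sulfate induction, then incubated 20 h at ambient temperature.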
Sfp PPTase inh: blocks B. subtilis Sfp PPTase activity. Biochemical Sfp PPTase activity, qHTS. hit rate 3.5% among 310,000. Q9F4F7. Potency, µM, inactives show largest response in the series, negative = inhibition, most hits filed as inhibitors;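 further: the enzyme is Sfp with the accession as filed and its product quenches rhodamine fluorescence; 0% = enzyme reaction without inhibitor and -100% = no enzyme wells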
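Buffer: 50 mM Hepes-Na pH 7.6, 10 mM MgCl2, 0.01% Nonidet P-40, 0.01% BSA. Enzyme 15 nM, pre-exposed to compound 15 min; substrates then added and fluorescence change tracked over 30 min.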
An asterisk follows results filed as active; ? = inconclusive; / = not tested or not shown; [ ] = another dose, or the depositor's remark. Shown are actives, neighbours in structure and some others; about 8.1% of the full set was active somewhere. Unless noted, the call rests on the fitted dose curve; in most records, active means well fitted curve in the direction sought with a large enough effect; inconclusive means small, poorly fitted or top-dose-only effect, or another doubt; inactive means no such curve, though single readings can be large; an effect the other way counts as inactive or inconclusive. Potency means the concentration at half of the fitted maximal effect.

SMILES | PINK1 modulator | VP16 counter | ClpP mod | Epigenetic reg | RORg inh | Sfp PPTase inh
Cc1ccc2[nH]c(=O)c(CN(CCCO)S(=O)(=O)c3c(C)ccc4nsnc34)cc2c1 | -2.4%[38.3 µM] | -2.4% | -0.4% | -4.8% | 33.4% | 11.8%
CC(=NC1CCCC1)c1c(C)[nH]n(-c2nc3ccccc3s2)c1=O | -0.2% | ? | -1.0% | -1.0% | 3.55µM* | -14.4%
CCCCC(=O)OCc1cc(=O)n2nc(C3CCCCC3)sc2n1 | -0.1% | / | -6.6% | 1.5% | / | /
O=C(NC(=S)Nc1ccc(CN2CCCCC2)cc1)c1cccc(OCc2ccccc2)c1 | 8.1% | ? | / | 1.2% | 10µM* | 79.4µM*
Cc1cc2ncn(C(=O)c3cc(-c4ccccc4)nc4ccccc34)c2cc1C | 1.6% | -7.0% | 14.1µM* | -2.0% | -9.0% | -6.4%
Cc1cccc(OCCCCn2c(C3CC(=O)N(c4ccc(C)cc4C)C3)nc3ccccc32)c1 (stereo unspecified) | 2.2% | / | -28.6% | 4.6% | / | /
CCSC1(SCC)N=C(N)C2(C#N)C(c3ccccc3)NC3=C(CCC3)C12C#N (stereo unspecified) | 0.9% | 1.9% | -1.7% | -1.0% | ? | 7.9%
CC1=NN(C(N)=S)C(=O)C1N=Nc1c(Cl)cc([N+](=O)[O-])cc1Cl (stereo unspecified) | ? | 1.58µM* | 2.1% | / | 0.355µM* | -0.8%
N#Cc1ccsc1NC(=O)c1cccc([N+](=O)[O-])c1 | 6.8% | 8.6% | / | 0.9% | 39.6% | 39.8µM*
CC/C(=C/c1sc2ccc(C)cc2[n+]1CCO)SC | 0.4% | 3.4% | / | 2.2% | 7.7% | 28.2µM*
CC(C)COc1ccc(CSCCNC(=S)Nc2ccccc2)cc1 | ? | 3.16µM* | -6.2% | 0.0% | 1.12µM* | 23.3%
Cc1ccccc1Oc1nc2ccccn2c(=O)c1/C=C(\C#N)c1nc2ccccc2[nH]1 | 1.0% | / | -1.8% | 11.2µM* | / | /
O=C(O)c1ccc(NC(=S)NC(=O)c2cccc(COc3ccccc3)c2)cc1 | -0.2% | 3.9% | 1.0% | 0.0% | 41.4% | 50.1µM*
O=C(CCCn1c(=S)[nH]c2ccsc2c1=O)NC1CCCCC1 | 1.7% | ? | 1.2% | / | 20µM* | -14.8%
CCOc1ccc2[nH]c3c(NCCO)ncnc3c2c1 | 1.2% | -3.7% | 3.7% | / | 3.4% | -6.0%
O=C(/C=C/c1ccc(NC(=O)c2ccccc2-c2ccccc2C(=O)O)cc1)c1ccccc1 | -1.5% | ? | -6.4% | / | 11.2µM* | -5.1%
CCCC(=O)Nc1cccc(-c2cn3c(C)csc3n2)c1 | 1.7% | / | -0.4% | 2.9% | / | /
O=C(Nc1ccc(F)cc1)N(CCCN1CCOCC1)Cc1cc2cc3c(cc2[nH]c1=O)OCCO3 | 2.8% | 6.4% | 25.1µM* | 10.7% | 44.7% | -10.2%
Cc1ccccc1NC(=S)Nc1ccccc1 | -0.9% | ? | 1.6% | / | ? | 8.8%
O=C(CCNc1ccc(F)cc1)c1ccco1 | -0.4% | ? | -1.3% | 6.9% | 11.2µM* | 2.2%
Cc1noc(-c2ccccc2OCC(=O)Nc2ccccc2[N+](=O)[O-])n1 | 0.0% | / | 1.5% | -1.5% | / | /
CCCN1CCN(c2ncnc3sc(C(=O)Nc4c(C)cc(C)cc4C)c(C)c23)CC1 | 0.7% | / | -0.6% | -5.3% | / | /
Brc1ccc(-c2ccc(CNCc3ccccn3)o2)cc1 | 1.2% | ? | 6.1% | / | ? | -15.8%
O=C(Cc1cccs1)NC1CC(=O)N(c2ccccc2)C1 (stereo unspecified) | 0.0% | / | 2.0% | 2.4% | / | /
Cc1ccc2c(c1)c(=O)c(C(=O)c1ccccc1)cn2Cc1ccccc1F | -0.9% | / | -2.3% | 1.1% | / | /
